PubChem BioAssay (EPA / NIEHS)
Inconclusive results are not listed. The source made the active and inactive calls. The calls were made as follows, unless noted: active = hit-call score of the fitted dose curve at least 0.9, where 1 is the maximum; inconclusive = response in the unintended direction; inactive = score below 0.9.

Experiments:
[1] = target: human Retinoic Acid Receptor gamma (RARg), RARG (gene 5916) (UniProt P13631); assay: ATG_RARg_TRANS: Attagene TRANS-FACTORIAL HepG2 Assay for human Retinoic Acid Receptor gamma (RARg) (AID 2283009)
Summary of the method: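 Transient transfection of HepG2 with multi-reporter constructs, then 24 h chemical treatment. Total RNA isolated, reverse-transcribed, PCR-amplified, fluorescently labelled and resolved by capillary electrophoresis; activity scored as mRNA induction versus DMSO.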

[2] = target: Retinoic acid receptor RXR-alpha (Homo sapiens) (UniProt P19793); assay: ATG_RXRa_TRANS: Attagene TRANS-FACTORIAL HepG2 Assay for human Retinoid X Receptor alpha (RXRa) (AID 2283012)
Summary of the method: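 Transient transfection of human HepG2 with multiple GAL4-UAS reporter constructs; 24 h compound exposure; total RNA isolated, reverse-transcribed, PCR-amplified, 6-FAM labelled, HpaI-cut, resolved by capillary electrophoresis. Positive-direction fit versus DMSO.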

[3] = read-out: E-selectin (Homo sapiens) (UniProt P16581); assay: BSK_3C_Eselectin: BioMAP Diversity Plus: 3C Assay for Eselectin Biomarker Activity (AID 2283015; active = hit-call score of the fitted dose curve at least 0.9, where 1 is the maximum; inactive = score below 0.9); conditions: primary human endothelial cells (HUVEC); actives raise or lower the signal
Summary of the method: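 E-selectin ELISA readout, fitted bidirectionally relative to DMSO, taken 24 h post-dosing in HUVEC cultures of the 3C system. Overt cytotoxicity tracked with sulforhodamine B staining of parallel wells.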

[4] = read-out: Interleukin-1 alpha (IL1a), IL1A (gene 3552); assay: BSK_BE3C_IL1a: BioMAP Diversity Plus: BE3C Assay for Interleukin-1 alpha (IL1a) Biomarker Activity (AID 2283016; active = hit-call score of the fitted dose curve at least 0.9, where 1 is the maximum; inactive = score below 0.9); conditions: primary human bronchial epithelial cells; actives raise or lower the signal
Summary of the method: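 BE3C primary human bronchial epithelium; cpd 24 h; IL-1a by ELISA; bidirectional fit vs DMSO; parallel SRB (0.1% SRB, 10% TCA fix, 560 nm) for cytotoxicity.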

[5] = read-out: Monocyte Chemoattractant Protein-1 (MCP1), CCL2 (gene 6347); assay: BSK_4H_MCP1: BioMAP Diversity Plus: 4H Assay for Monocyte Chemoattractant Protein-1 (MCP1) Biomarker Activity (AID 2283018; active = hit-call score of the fitted dose curve at least 0.9, where 1 is the maximum; inactive = score below 0.9); conditions: primary human endothelial cells (HUVEC); actives raise or lower the signal
Summary of the method: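 ELISA read-out of MCP-1 from human vascular endothelial primary cells taken at 24 hours after compound exposure. Activity was fitted in both directions relative to DMSO, which served as negative control.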

[6] = read-out: Human Leukocyte Antigen - DR isotype (HLADR), HLA-DRA (gene 3122); assay: BSK_3C_HLADR: BioMAP Diversity Plus: 3C Assay for Human Leukocyte Antigen - DR isotype (HLADR) Biomarker Activity (AID 2283019; active = hit-call score of the fitted dose curve at least 0.9, where 1 is the maximum; inactive = score below 0.9); conditions: primary human endothelial cells (HUVEC); actives raise or lower the signal
Summary of the method: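 Bidirectional fitting against DMSO was applied to the HLA-DR ELISA signal from human umbilical vein endothelial cells, 24 h post-dose. Cytotoxicity came from parallel SRB total-protein staining; 3C proliferation was counted by SRB at 48 h.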

[7] = target: human RAR-related Orphan Receptor gamma (RORg), RORC (gene 6097) (UniProt P51449); assay: ATG_RORg_TRANS: Attagene TRANS-FACTORIAL HepG2 Assay for human RAR-related Orphan Receptor gamma (RORg) (AID 2283011)
Summary of the method: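 Reporter transcripts from a transfected RORg-GAL4 chimera in HepG2 cells were quantified 24 h after dosing by RT-PCR, 6-FAM labelling, HpaI digestion and capillary electrophoresis; increases over DMSO baseline were fitted.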

[8] = target: human Retinoid X Receptor beta (RXRb), RXRB (gene 6257) (UniProt P28702); assay: ATG_RXRb_TRANS: Attagene TRANS-FACTORIAL HepG2 Assay for human Retinoid X Receptor beta (RXRb) (AID 2283013)
Summary of the method: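 Transfect HepG2 with GAL4-UAS multi-reporter constructs (chimeric NR-Gal4, TRANS format); dose compound 24 h; isolate RNA, RT-PCR, FAM primer extension, HpaI digest; quantify by capillary electrophoresis; positive direction vs DMSO.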

[9] = target: human Thyroid Receptor alpha (THRa1), THRA (gene 7067) (UniProt P10827); assay: ATG_THRa1_TRANS: Attagene TRANS-FACTORIAL HepG2 Assay for human Thyroid Receptor alpha (THRa1) (AID 2283014)
Summary of the method: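 Transcripts from GAL4-UAS-driven reporters, measured after 24 h compound exposure by RT-PCR plus capillary electrophoresis of 6-FAM-labeled fragments, were fitted for gain of signal relative to DMSO. Cells: transiently transfected HepG2 expressing NR-Gal4 chimeras.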

[10] = read-out: Monocyte Chemoattractant Protein-1 (MCP1), CCL2 (gene 6347); assay: BSK_3C_MCP1: BioMAP Diversity Plus: 3C Assay for Monocyte Chemoattractant Protein-1 (MCP1) Biomarker Activity (AID 2283017; active = hit-call score of the fitted dose curve at least 0.9, where 1 is the maximum; inactive = score below 0.9); conditions: primary human endothelial cells (HUVEC); actives raise or lower the signal
Summary of the method: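 MCP-1 was measured by ELISA 24 h after dosing in primary HUVEC 3C cultures and fitted in both directions relative to DMSO; cytotoxicity was checked by SRB total-protein staining in parallel wells.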

Measured: AC50

Sequence of Retinoic acid receptor RXR-alpha (Homo sapiens) (P19793 whole entry, looked up, the tested form may be a part): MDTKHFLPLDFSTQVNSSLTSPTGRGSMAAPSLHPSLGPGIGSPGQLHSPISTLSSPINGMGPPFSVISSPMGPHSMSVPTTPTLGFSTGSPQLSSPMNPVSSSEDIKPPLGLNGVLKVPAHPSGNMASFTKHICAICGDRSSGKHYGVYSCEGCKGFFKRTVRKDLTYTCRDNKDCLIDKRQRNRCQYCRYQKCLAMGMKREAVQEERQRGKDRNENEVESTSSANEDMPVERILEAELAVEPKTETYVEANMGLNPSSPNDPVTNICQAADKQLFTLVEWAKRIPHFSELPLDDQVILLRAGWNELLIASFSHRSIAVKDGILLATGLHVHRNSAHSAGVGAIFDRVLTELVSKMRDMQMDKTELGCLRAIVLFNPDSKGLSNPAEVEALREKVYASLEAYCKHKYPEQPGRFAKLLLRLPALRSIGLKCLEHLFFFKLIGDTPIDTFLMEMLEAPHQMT
Sequence of E-selectin (Homo sapiens) (P16581 whole entry, looked up): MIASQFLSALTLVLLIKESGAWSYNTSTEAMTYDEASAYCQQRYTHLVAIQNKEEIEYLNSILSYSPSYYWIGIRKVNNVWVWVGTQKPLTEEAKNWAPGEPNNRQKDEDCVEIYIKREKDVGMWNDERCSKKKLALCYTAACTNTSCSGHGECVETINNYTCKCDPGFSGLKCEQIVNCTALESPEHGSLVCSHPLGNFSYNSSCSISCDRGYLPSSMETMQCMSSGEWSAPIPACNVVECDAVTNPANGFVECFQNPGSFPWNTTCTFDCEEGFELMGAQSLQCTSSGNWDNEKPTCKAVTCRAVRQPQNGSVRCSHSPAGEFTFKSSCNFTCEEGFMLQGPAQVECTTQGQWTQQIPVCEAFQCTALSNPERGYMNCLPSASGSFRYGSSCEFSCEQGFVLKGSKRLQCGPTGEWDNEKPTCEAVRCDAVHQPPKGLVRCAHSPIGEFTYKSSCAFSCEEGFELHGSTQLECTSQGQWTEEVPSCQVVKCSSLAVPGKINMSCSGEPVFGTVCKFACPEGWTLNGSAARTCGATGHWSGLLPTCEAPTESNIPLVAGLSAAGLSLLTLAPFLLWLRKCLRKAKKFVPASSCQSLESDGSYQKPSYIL
Sequence of human Thyroid Receptor alpha (THRa1), THRA (gene 7067) (P10827 whole entry, looked up, the tested form may be a part): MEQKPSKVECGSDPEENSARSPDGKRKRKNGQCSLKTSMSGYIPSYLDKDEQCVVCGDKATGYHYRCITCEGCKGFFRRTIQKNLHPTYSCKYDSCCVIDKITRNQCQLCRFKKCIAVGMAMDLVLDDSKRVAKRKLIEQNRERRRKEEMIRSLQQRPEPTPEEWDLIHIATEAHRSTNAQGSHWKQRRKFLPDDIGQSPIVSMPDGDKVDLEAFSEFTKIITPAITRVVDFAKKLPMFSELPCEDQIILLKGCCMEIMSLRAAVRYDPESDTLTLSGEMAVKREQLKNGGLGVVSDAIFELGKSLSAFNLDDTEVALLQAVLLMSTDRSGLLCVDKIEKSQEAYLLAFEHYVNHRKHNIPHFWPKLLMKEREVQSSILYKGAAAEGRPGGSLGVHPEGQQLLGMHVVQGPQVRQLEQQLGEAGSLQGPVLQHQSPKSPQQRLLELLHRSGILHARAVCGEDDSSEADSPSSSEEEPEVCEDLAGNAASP
Sequence of human RAR-related Orphan Receptor gamma (RORg), RORC (gene 6097) (P51449 whole entry, looked up, the tested form may be a part): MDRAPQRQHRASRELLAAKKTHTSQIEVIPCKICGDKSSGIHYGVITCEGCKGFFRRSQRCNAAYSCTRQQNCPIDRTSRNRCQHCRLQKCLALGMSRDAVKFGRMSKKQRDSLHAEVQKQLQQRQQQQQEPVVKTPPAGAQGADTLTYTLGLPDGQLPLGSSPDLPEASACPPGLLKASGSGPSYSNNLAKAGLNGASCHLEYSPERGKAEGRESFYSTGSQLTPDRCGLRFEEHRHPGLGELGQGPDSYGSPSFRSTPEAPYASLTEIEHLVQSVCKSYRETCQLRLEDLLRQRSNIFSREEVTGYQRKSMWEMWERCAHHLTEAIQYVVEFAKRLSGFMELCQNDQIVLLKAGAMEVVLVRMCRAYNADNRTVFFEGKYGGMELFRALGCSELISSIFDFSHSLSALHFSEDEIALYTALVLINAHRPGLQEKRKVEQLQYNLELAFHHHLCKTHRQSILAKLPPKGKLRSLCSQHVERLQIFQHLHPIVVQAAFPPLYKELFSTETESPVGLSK
Sequence of human Retinoic Acid Receptor gamma (RARg), RARG (gene 5916) (P13631 whole entry, looked up): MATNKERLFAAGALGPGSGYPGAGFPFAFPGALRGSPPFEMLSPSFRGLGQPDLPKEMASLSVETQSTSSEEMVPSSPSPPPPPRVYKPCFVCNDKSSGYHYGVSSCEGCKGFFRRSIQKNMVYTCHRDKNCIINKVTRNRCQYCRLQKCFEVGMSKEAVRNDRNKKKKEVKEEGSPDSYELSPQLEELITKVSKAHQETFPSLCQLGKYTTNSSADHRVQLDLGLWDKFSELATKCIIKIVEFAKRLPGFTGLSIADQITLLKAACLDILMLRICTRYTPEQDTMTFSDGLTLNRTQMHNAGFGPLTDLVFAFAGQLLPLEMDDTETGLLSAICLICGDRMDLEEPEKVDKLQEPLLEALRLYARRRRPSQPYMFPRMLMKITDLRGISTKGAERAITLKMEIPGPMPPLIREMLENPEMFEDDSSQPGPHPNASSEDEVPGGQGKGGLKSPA
Sequence of human Retinoid X Receptor beta (RXRb), RXRB (gene 6257) (P28702 whole entry, looked up, the tested form may be a part): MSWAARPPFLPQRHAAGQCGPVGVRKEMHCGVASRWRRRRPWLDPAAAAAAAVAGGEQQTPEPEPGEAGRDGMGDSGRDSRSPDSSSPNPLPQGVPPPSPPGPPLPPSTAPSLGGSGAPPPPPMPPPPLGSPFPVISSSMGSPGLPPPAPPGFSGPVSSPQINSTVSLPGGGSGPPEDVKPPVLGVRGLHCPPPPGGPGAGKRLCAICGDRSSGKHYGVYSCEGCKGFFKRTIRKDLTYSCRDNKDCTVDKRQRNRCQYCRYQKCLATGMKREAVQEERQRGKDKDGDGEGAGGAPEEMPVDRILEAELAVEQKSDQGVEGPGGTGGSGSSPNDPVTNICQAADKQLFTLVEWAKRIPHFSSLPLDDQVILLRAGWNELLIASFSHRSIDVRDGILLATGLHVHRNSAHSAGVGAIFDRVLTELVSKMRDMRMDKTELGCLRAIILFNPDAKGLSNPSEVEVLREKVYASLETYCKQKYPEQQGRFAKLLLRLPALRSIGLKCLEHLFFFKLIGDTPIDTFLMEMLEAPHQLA

CCCC(=NOCC)C1=C(O)CC(CC(C)SCC)CC1=O (centres undefined)
inactive: [1] | [2] | [3] | [4] | [5] | [6]

CSC(=O)c1c(C(F)F)nc(C(F)(F)F)c(C(=O)SC)c1CC(C)C
active: [8] 15.1 µM | [5] 20 µM | [6] 31.1 µM
inactive: [1] | [7] | [2] | [3] | [4]

N#Cc1c[nH]cc1-c1cccc2c1OC(F)(F)O2
inactive: [7] | [2] | [9] | [3] | [4]
active: [8] 1.68 µM | [10] 20 µM | [6] 20 µM

COc1cc(Cl)c(OC)cc1Cl
inactive: [1] | [2] | [8] | [9] | [3] | [4] | [10] | [6]

Cc1c(COC(=O)[C@@H]2[C@H](/C=C(\Cl)C(F)(F)F)C2(C)C)cccc1-c1ccccc1
inactive: [1] | [7] | [2] | [8] | [9] | [3] | [4] | [10]
active: [6] 5.44 µM

Nc1c(Cl)c(Cl)nc(C(=O)O)c1Cl
inactive: [7] | [2] | [8] | [9] | [3] | [4] | [10] | [6]

CC1(C)CON(Cc2ccccc2Cl)C1=O
inactive: [1] | [7] | [2] | [9] | [3] | [4] | [10] | [6]

O=P(O)(O)CCCl
inactive: [1] | [7] | [2] | [8] | [3] | [4] | [6]

Cc1cnc(C2=NC(C)(C(C)C)C(=O)N2)c(C(=O)O)c1 (centres undefined)
inactive: [1] | [7] | [2] | [8] | [9] | [3] | [4] | [10] | [6]

CC1(C)C(C=C(Cl)Cl)C1C(=O)OC(C#N)c1cccc(Oc2ccccc2)c1 (centres undefined)
inactive: [1] | [7] | [2] | [8] | [3] | [4] | [6]
active: [5] 9.17 µM

COC(=O)N(C(=O)N1CO[C@@]2(C(=O)OC)Cc3cc(Cl)ccc3C2=N1)c1ccc(OC(F)(F)F)cc1
inactive: [1] | [7] | [2] | [8] | [9] | [3] | [4] | [10] | [6]
active: [5] 6.07 µM

CNC(=O)Oc1cccc2ccccc12
inactive: [1] | [7] | [2] | [8] | [9] | [3] | [4] | [6]

CCCN(CC)CC1COC2(CCC(C(C)(C)C)CC2)O1 (centres undefined)
inactive: [1] | [7] | [2] | [8] | [9] | [3] | [4]
active: [6] 6.16 µM

O=C(Nc1ccccc1-c1ccc(Cl)cc1)c1cccnc1Cl
inactive: [7] | [2] | [8] | [9] | [3] | [4] | [10] | [6]

CCCCC(C#N)(Cn1cncn1)c1ccc(Cl)cc1 (centres undefined)
inactive: [1] | [7] | [8] | [3] | [4] | [6]

Clc1cccc(C(Cl)(Cl)Cl)n1
inactive: [7] | [2] | [8] | [9] | [3] | [4] | [10] | [5] | [6]

Cc1nc(N(C)C)nc(OC(=O)N(C)C)c1C
inactive: [1] | [7] | [2] | [9] | [3] | [4] | [10] | [5] | [6]

O=c1n(Cl)c(=O)n(Cl)c(=O)n1Cl
active: [6] 3.97 µM
inactive: [1] | [7] | [2] | [8] | [3] | [4]

CCOc1nc(C(Cl)(Cl)Cl)ns1
inactive: [1] | [7] | [2] | [8] | [9] | [3] | [4] | [10]
active: [6] 13.8 µM

CC(C)=CC1C(C(=O)OCc2coc(Cc3ccccc3)c2)C1(C)C (centres undefined)
inactive: [1] | [2] | [8] | [9] | [4]
active: [3] 8.92 µM | [10] 10.4 µM | [6] 7.53 µM

CCN(CC)c1nc(C)cc(OP(=S)(OC)OC)n1
active: [8] 33.7 µM
inactive: [1] | [7] | [9] | [3] | [4] | [5] | [6]

CS(=O)(=O)c1cc(C(F)(F)F)ccc1C(=O)c1cnoc1C1CC1
inactive: [1] | [7] | [2] | [8] | [3] | [4] | [6]

CC1(C)CCC(=Cc2ccc(Cl)cc2)C1(O)Cn1cncn1 (centres undefined)
active: [6] 5.3 µM
inactive: [1] | [2] | [8] | [3] | [4] | [10]

CCNP(=S)(OC)O/C(C)=C/C(=O)OC(C)C (centres undefined)
inactive: [1] | [7] | [8] | [3] | [4] | [10] | [5] | [6]

Nc1c(Cl)c(F)nc(OCC(=O)O)c1Cl
inactive: [1] | [2] | [8] | [3] | [4] | [6]

CCSC(=O)N1CCCCCC1
inactive: [1] | [7] | [2] | [8] | [3] | [4] | [10] | [5] | [6]

CC1(C)C(C(=O)OC(C#N)c2cccc(Oc3ccccc3)c2)C1(C)C (centres undefined)
inactive: [1] | [8] | [9] | [3] | [4] | [6]

CCOc1cc(C(C)(C)C)ccc1C1COC(c2c(F)cccc2F)=N1 (centres undefined)
active: [3] 18.9 µM | [10] 27.6 µM | [6] 29.8 µM
inactive: [1] | [7] | [2] | [8] | [4]

COP(=O)(OC)O/C(C)=C/C(=O)N(C)C
inactive: [1] | [7] | [9] | [3] | [4] | [6]

CCOC(=O)C(C)OC(=O)c1cc(Oc2ccc(C(F)(F)F)cc2Cl)ccc1[N+](=O)[O-] (centres undefined)
active: [5] 6.5 µM | [6] 3.97 µM
inactive: [1] | [8] | [9] | [3] | [4]

C=C(C)CN(CC)c1c([N+](=O)[O-])cc(C(F)(F)F)cc1[N+](=O)[O-]
inactive: [1] | [7] | [2] | [8] | [3] | [4] | [5] | [6]

COCc1cnc(C2=NC(C)(C(C)C)C(=O)N2)c(C(=O)O)c1 (centres undefined)
inactive: [1] | [2] | [8] | [9] | [3] | [4] | [5] | [6]
